HSF1 inhib: HSF1 inhibitors in luciferase reporter cells, primary screen, cell-based, NIH3T3, luminescence | NIH3T3-HGL HSE-luciferase, MG132-induced, luminescence 8 h; active compounds read low | activity change, negative = inhibition, % at 7.5 µM (by protocol) | actives 0.77% (n = 300,000);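 active means more than half of replicate wells show activity change below -50%, luminescence cut by over half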;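 further: luciferase reports HSF-1 transcriptional activity via heat shock element; 0% = median of DMSO wells and -100% = zero luminescence signal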
pCIP destab: p/CIP-EGFP fusion destabilizers, primary screen, fluorescence, F442A cells | AID 1984, 2009 | actives 0.01% (n = 290,000) | 16 h | Q05BA5 | decrease of EGFP signal, % at 10 µM;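 active means EGFP signal decrease of at least 30% at 10 µM or well 3 SD below plate mean, unless failing retest; inactive means the rest, including hits failing retest or dose response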
HSF1 activator: HSF-1 activators, primary screen, NIH3T3-HGL cells, MG132 stress, luminescence, single point | NIH3T3-HGL HSF-1 luciferase reporter, 8 h; 100% = twice DMSO control signal | activation, % at 9 µM | AID 504408, 2011 | actives 1.7% (n = 300,000);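 active means mean replicate activation of at least 50% with a set share of replicates each reaching 50%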;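 further: 0% = median of the neutral control wells and 100% = twice that signal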
HSP90 refold inh: HSP90 inhibitors, primary screen, cell lysate, luminescence; Heat shock protein HSP 90 (rabbit reticulocyte lysate; luciferase refolding); Rabbit reticulocyte lysate, luciferase refolding luminescence, 3 h; inhibition, % at 5.6 µM; actives 0.91% (n = 290,000);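 active means inhibition above the screen-wide mean plus 3 SD, computed separately per campaign, cut at about 16% in these data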;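 further: 0% = DMSO wells and 100% = 60 µM geldanamycin wells; inhibitors lower the luminescence because luciferase stays unfolded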
Hsp70 activator: Hsp70 transcriptional activators, primary screen, cell-based, HeLa, Hsp70 promoter luciferase, luminescence, 10 µM; HeLa Hsp70 promoter luciferase reporter; scaled: vehicle 0, proteasome-inhibitor control 100%; activation, % at 10 µM; actives 0.04% (n = 200,000); AID 1203, 2008;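 active means activation above the mean across all tested compounds plus 3 SD, cutoff set per campaign, cut at about 5.5% in these data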;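 further: 100% = MG132 at 30 µM as the positive control and 0% = DMSO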
NALP1 inh: NALP1 inflammasome inhibitors in reconstituted yeast, colorimetric, S. cerevisiae, triplicate retest; actives 0.61% (n = 280,000); inhibition, % at 10 µM; AID 2071, 2009; S. cerevisiae NALP1/ASC/caspase-1 growth, X-gal OD620, 72 h; in the data active means inhibition mostly above about 24%, no sharp cut-off; inactive means mostly below about 32%
An asterisk follows results filed as active; · = not tested or not shown. A selection: hits, their analogues and other compounds. The true share with any hit is near 3.8%.

SMILES	HSF1 inhib	pCIP destab	HSF1 activator	HSP90 refold inh	Hsp70 activator	NALP1 inh
COC(=O)c1cc(NS(=O)(=O)c2ccc(C)c3ccccc23)ccc1N1CCOCC1	7.2	-10.7	-10.7	-2.2	·	·
COCC(=O)O[C@]1(CCN(C)CCCc2nc3ccccc3[nH]2)CCc2cc(F)ccc2[C@@H]1C(C)C	4.3	-8.4	8.6	·	·	2.8
CC(OC(=O)CN1C(=O)c2ccccc2C1=O)C(=O)NC1CCCC1 (configuration not stated)	-4.9	1.3	-3.6	-1.6	·	-3.2
O=C(N/N=C/c1ccccn1)c1ccc([N+](=O)[O-])cc1	-81.3*	-31.5	-85.2	-3.5	-0.3	3.6
CCN(Cc1ccccc1)C(=O)C1CCN(C/C(C)=C/c2ccccc2)CC1	37.7	0.2	88.2*	-3.2	-0.1	28.0
CC1Cc2cc(/C(O)=C3/C(=O)C(=O)N(CCCn4ccnc4)C3c3ccncc3)ccc2O1 (configuration not stated)	-9.8	10.4	-17.6	-1.7	-0.2	-11.6
NC(=O)c1ccc(N2CCCCCC2)c([N+](=O)[O-])c1	-7.8	-1.7	12.0	0.1	-0.5	-1.4
CC(=O)C1=C(C)NC(SCC(=O)c2ccccc2)=C(C#N)C1c1ccco1 (configuration not stated)	54.6	-17.2	77.3*	3.0	0.1	18.6
CCOCCCNC(=S)N1CCN(CC)CC1	-2.2	-14.8	-0.1	0.4	-0.1	4.6
Cc1cc(C(=O)NCCC2=CCCCC2)c(C)o1	32.7	-9.7	60.1*	8.5	0.2	-9.4
COc1ccc(C(=O)CC(=O)C(=O)NCCc2cccc(C)c2)cc1	39.1	-8.1	69.9*	-4.9	-0.5	-14.6
CCN(CC)C(=N)/C(C#N)=N/Nc1ccc(C)cc1	29.6	-8.8	57.1*	5.5	·	23.5
O=C(NCc1ccc(Cl)cc1)C1CCCO1 (configuration not stated)	3.9	2.4	-6.7	1.1	0.1	0.4
COc1ccc2c(c1)CCc1c(C(=O)N(C)c3ccccc3)noc1-2	37.3	6.7	68.7*	1.7	0.8	-1.1
CCN(CC)CCOC(=O)c1ccc(N)cc1	-78.3*	-0.4	-80.5	-4.8	·	7.2
Cc1ccc(N=Cc2ccc[nH]2)c(O)c1	-75.7*	-8.9	-78.2	2.7	0.4	-9.7
Clc1ccc2c(N/N=C/c3cccc(Br)c3)ccnc2c1	8.5	10.2	27.9	-3.9	-0.3	47.2*
Cc1onc(-c2ccccc2)c1C(=O)Nc1ccnn1C1CCCCC1	0.3	0.4	12.0	-0.1	-0.3	31.5*
Cc1cc(C(=O)Nc2ccc3ccccc3c2)c(C)o1	30.6	-8.3	65.8*	4.9	·	14.5
CCN1CC(=O)Nc2cc(S(=O)(=O)N3CCOCC3)ccc21	-7.8	-3.3	-11.2	9.7	-0.1	1.8
CC(C)Cc1nnc(NC(=O)CCC(=O)N2CCN(Cc3ccc(Cl)cc3)CC2)s1	5.2	-16.0	2.0	0.2	·	-13.4
COc1ccccc1N1CCN(S(=O)(=O)c2c[nH]c(=O)[nH]c2=O)CC1	-1.7	·	-18.2	·	·	·
Cc1nc(N2CCC(C)CC2)c2c(C)c(C(=O)Nc3cccc(C(F)(F)F)c3)sc2n1	20.2	7.0	59.2*	1.2	-0.3	14.1
Cc1ccccc1NC(=S)C1=C(O)c2sccc2N(C)S1(=O)=O	24.6	1.8	58.0*	2.3	-0.4	32.4
C(=N\Nc1ccccn1)/c1c[nH]c2ccccc12	176.8	-8.8	251.0*	-0.5	·	-12.0
COc1ccc(C(=S)N2CCOCC2)cc1OC(=O)c1ccc([N+](=O)[O-])cc1[N+](=O)[O-]	17.2	4.5	23.2	0.7	·	-11.8
O=C(NOC(=O)c1c(F)cccc1Cl)c1ccc(Cl)c(Cl)c1	0.9	-0.9	29.1	0.8	·	-1.2
O=C1CCc2cc(S(=O)(=O)Nc3ccccc3)cc3c2N1CCC3	-5.2	·	3.4	·	·	·

Source: PubChem
